In PubChem BioAssay (EPA / NIEHS) one finds AC50 and outcome data, which are given here for 40 molecules.

Molecules are shown by their SMILES. The source made the active and inactive calls. The calls were made as follows: active = hit-call score of the fitted dose curve at least 0.9, where 1 is the maximum; inactive = score below 0.9.

In the assay the target is Aryl hydrocarbon receptor (Homo sapiens) (UniProt P35869). The experiment in a line: ATG_Ahr_CIS: Attagene CIS-FACTORIAL HepG2 Assay for human Aryl Hydrocarbon Receptor (Ahr) (AID 2282930). As to conditions: HepG2 AhR cis-factorial reporter transcription; actives raise or lower the signal. As to the method: ATG_CIS is a cell-based, multiplexed-readout assay that uses HepG2, a human liver cell line, with measurements taken at 24 hours after chemical dosing in a 24-well plate.ATG_Ahr_CIS is one of 52 assay component(s) measured or calculated from the ATG_CIS assay. It is designed to make measurements of mRNA induction, a form of inducible reporter, as detected with fluorescence intensity signals by Reverse transcription polymerase chain reaction (RT-PCR) and Capillary electrophoresis technology.Data from the assay component ATG_Ahr_CIS was analyzed into 1 assay endpoint. This assay endpoint, ATG_Ahr_CIS, was analyzed with bidirectional fitting relative to DMSO as the negative control and baseline of activity. Using a type of inducible reporter, measures of mRNA for gain or loss-of-signal activity can be used to understand the reporter gene at the transcription factor-level as they relate to the gene AHR. Furthermore, this assay endpoint can be referred to as a primary readout, because this assay has produced multiple assay endpoints where this one serves a reporter gene function. To generalize the intended target to other relatable targets, this assay endpoint is annotated to the dna binding intended target family, where the subfamily is basic helix-loop-helix protein.
Sequence of Aryl hydrocarbon receptor (Homo sapiens) (P35869 whole entry, looked up): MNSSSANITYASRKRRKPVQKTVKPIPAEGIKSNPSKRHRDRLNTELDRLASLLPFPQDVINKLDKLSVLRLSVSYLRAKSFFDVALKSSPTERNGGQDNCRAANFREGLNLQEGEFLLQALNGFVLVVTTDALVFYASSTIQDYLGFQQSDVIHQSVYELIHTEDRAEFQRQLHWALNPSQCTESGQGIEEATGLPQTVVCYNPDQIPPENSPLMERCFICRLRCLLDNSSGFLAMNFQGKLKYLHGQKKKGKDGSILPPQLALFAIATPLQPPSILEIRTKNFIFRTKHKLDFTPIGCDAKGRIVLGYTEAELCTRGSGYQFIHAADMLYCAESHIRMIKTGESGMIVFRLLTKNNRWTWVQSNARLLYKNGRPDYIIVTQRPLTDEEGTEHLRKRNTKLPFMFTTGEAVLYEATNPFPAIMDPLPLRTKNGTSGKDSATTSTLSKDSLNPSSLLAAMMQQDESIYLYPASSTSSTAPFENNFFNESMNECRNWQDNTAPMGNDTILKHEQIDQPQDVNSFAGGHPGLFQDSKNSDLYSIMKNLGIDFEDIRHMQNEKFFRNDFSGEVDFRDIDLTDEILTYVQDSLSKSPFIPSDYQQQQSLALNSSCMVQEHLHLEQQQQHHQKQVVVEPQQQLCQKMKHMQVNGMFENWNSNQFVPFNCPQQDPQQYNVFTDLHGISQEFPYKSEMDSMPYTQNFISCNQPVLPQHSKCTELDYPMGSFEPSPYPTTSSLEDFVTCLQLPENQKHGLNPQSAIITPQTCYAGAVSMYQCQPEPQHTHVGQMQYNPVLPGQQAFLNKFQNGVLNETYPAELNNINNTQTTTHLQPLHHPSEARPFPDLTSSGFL
Human liver HepG2 cells are transiently transfected with multiple reporter transcription units (MRTUs) in 6-well plates using FuGene 6 reagent (Roche; 3 ml FuGene/1 mg DNA). The MRTU constructs are regulated by a cis-regulating element (promoter). […] A major difference between the CIS and TRANS system is that in CIS activities of endogenous TFs are measured, whereas the TRANS assay evaluates changes in activities of exogenous, chimeric NR-Gal4 proteins. […] At the end of 24 hour incubation, total RNA was isolated using TriZol reagent (Invitrogen). The isolated RNA is then reverse-transcribed using oligo(dT) primer and Mo-MLV reverse transcriptase (Invitrogen) with DNAse I (Ambion) treatment for 30 min. The one-tenth of the produced cDNA was amplified by PCR using Taq DNA polymerase (Invitrogen) and two reporter sequence-specific primers. The PCR products were fluorescently labeled by primer extension with 6-arboxyfluorescein (6-FAM) 5'-labeled reporter sequence-specific primer (2 min at 95 C, 20 s at 68 C and 10 min at 72 C) and these products were digested with 5U of HpaI (New England Biolabs) for 2h at 37 C. […] The raw capillary electrophoresis data was processed using Attagraph software (Attagene).
For the molecule `C1=CC2C3C=CC(C3)C2C1` (stereo not given), the AC50 – broadly, the concentration giving half of the maximal activity seen – was 98.5 µM (active).

As for `CS(C)=O`, the result was inactive.

With `CC1=NN(c2ccc(S(=O)(=O)O)cc2)C(=O)C1`, the molecule was classed as inactive.

Take `CCCCCCC(CO)CCCC` (stereo not given): the AC50 is 25.6 µM (active).

For the molecule `CCOC(=O)CCc1ccccc1`, the molecule was called inactive.

With `CCO/C=C1\N=C(c2ccccc2)OC1=O`, the result was inactive.

As for `Nc1ccc(N)c2c1C(=O)c1ccccc1C2=O`, the AC50 was 1.59 µM (active).

Turning to `C=C(C)[C@@H]1CC=C(C)C(=O)C1`, the molecule was called inactive.

`C=CC(=O)OCCC#N`: the call was inactive.

As for `C=C(C)CNCC`, the call was inactive.

For `NC(=S)NNC(N)=S`, the molecule was called inactive.

In the case of `O=C(Nc1ccc([N+](=O)[O-])cc1)Nc1ccc([N+](=O)[O-])cc1` (tested in a mixture with another compound), the half-maximal activity concentration (AC50) is 35.1 µM (active).

Take `CCCCCCC(C)(C)S`: the molecule was called inactive.

As for `Nc1ccc(Cl)c([N+](=O)[O-])c1`, the result was inactive.

Take `CCCCCC(=O)CC`: the molecule was called inactive.

Turning to `CC(=O)O[C@@H]1C[C@@H]2CC[C@@]1(C)C2(C)C`, the outcome was inactive.

Regarding `Clc1ccc(C(c2ccccc2Cl)C(Cl)Cl)cc1` (stereo not given), the AC50 was 65.6 µM (active).

Take `c1ccc2cc(Nc3ccc(Nc4ccc5ccccc5c4)cc3)ccc2c1`: the concentration at half-maximal activity (AC50) is 4 µM (active).

For the molecule `CCOc1ccc(NC(=O)CC(C)=O)cc1`, the molecule was classed as inactive.

As to `CCCSc1ccc2nc(NC(=O)OC)[nH]c2c1`, the result was inactive.

As to `CCOC(=O)C(C#N)=C(c1ccccc1)c1ccccc1`, the molecule was called inactive.

Consider `CCCCCCC(O)CCCCCCCCCCC(=O)O` (stereo not given), for which the outcome was inactive.

Regarding `C[Si](C)(C)O[Si](C)(C)C`, the result was inactive.

As to `CCCCCCCCc1ccc(S(=O)(=O)O)cc1`, the outcome was inactive.

In the case of `CC=Cc1ccc(OC)c(OC)c1`, the molecule was called inactive.

Turning to `C#CC(C)(O)CC(C)C` (stereo not given), the call was inactive.

For the molecule `C=C(C)C(=O)OCCOC1CC2CC1C1C=CCC21` (stereo not given), the molecule was classed as inactive.

On to `COc1cc(C(C)C)ccc1C`, for which the call was inactive.

On to `COCCOC(=O)c1ccccc1C(=O)OCCOC`, for which the call was inactive.

As for `N[C@@H](Cc1cc(I)c(Oc2cc(I)c(O)c(I)c2)c(I)c1)C(=O)O`, the AC50 is 3.62 µM (active).

As to `CCCC(=O)C(CC)Sc1ccoc1C` (stereo not given), the result was inactive.

Consider `CCC(=O)OCCOc1ccccc1`, for which the result was inactive.

Consider `O=[N+]([O-])c1ccc(O)cc1C(F)(F)F`, for which the AC50 is 53.8 µM (active).

In the case of `CCCC1O[C@@H]2C[C@H]3[C@@H]4CCC5=CC(=O)C=C[C@]5(C)[C@H]4[C@@H](O)C[C@]3(C)[C@]2(C(=O)CO)O1` (stereo not given in full), the call was inactive.

On to `CCCCCCOC(=O)C(C)C`, for which the result was inactive.

For `CCCC(C)=O`, the molecule was classed as inactive.

As for `CC(=O)CC(=O)Nc1ccccc1`, the molecule was called inactive.

For the molecule `CCOC(=O)C1OC1c1ccccc1` (stereo not given), the AC50 is 11.5 µM (active).

`CC(C)CCOC(=O)c1ccccc1`: the molecule was called inactive.

For `CCCCCCCCN1CCCC1=O`, the outcome was inactive.
